Assay results published in PubChem BioAssay (Tox21).
Results filed as inconclusive are left out. Activity calls are given as the source filed them. Calls follow the shape of the dose curve; as a rule, active = well fitted curve in the direction sought with a large enough effect in the repeat runs; inconclusive = weak or mixed curves; inactive = no such curve, though single readings can be large; an effect the other way counts as inactive or inconclusive.

Columns and labels:
[1] = Human pregnane X receptor (PXR) small molecule agonists, qHTS cell viability counter screen (AID 1346977); conditions: PXR-Luc HepG2 viability, CellTiter-Fluor, 24 h; series mostly up to 92.4 µM; also: nearly all actives have a fitted effect of over 50% in size
How it was run: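 PXR-Luc HepG2, 2,000 cells/well, 5% charcoal-stripped FBS; 5hr settle; cpd 24hr, 37C/5% CO2; CellTiter-Fluor at 23hr, read 1hr later (fluorescence).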

[2] = Caspase-3/7 induction in HepG2 cells by small molecules, qHTS assay (AID 1346978); conditions: HepG2 caspase-3/7 activation, Caspase-Glo luminescence, 17 h; series mostly up to 92.4 µM; also: nearly all actives have a fitted effect of over 15% in size
How it was run: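 Wild-type HepG2 cells (2,000/well) were settled 5 h at 37 C, 5% CO2, then exposed to compounds in DMSO for 17 h. Caspase-3/7 activity was read by luminescence 30 min after adding Caspase-Glo 3/7 reagent at room temperature.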

[3] = Caspase-3/7 induction in CHO-K1 cells by small molecules, qHTS cell viability counter screen (AID 1346979); conditions: CellTiter-Fluor fluorescence, 17 h; series mostly up to 92.4 µM; also: nearly all actives have a fitted effect of over 35% in size
How it was run: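 Cells (CHO-K1, wild type) are plated at 1,500 per well and incubated 5hr. Test compounds in DMSO are then pinned in, followed by 16hr at 37C and 5% CO2. Viability is read by CellTiter-Fluor fluorescence after 1hr.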

[4] = Caspase-3/7 induction in CHO-K1 cells by small molecules, qHTS assay (AID 1346980); conditions: CHO-K1 caspase-3/7 induction, Caspase-Glo luminescence, 17 h; series mostly up to 92.4 µM; also: nearly all actives have a fitted effect of over 15% in size
How it was run: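 Wild-type cells were seeded at 1,500 per well and settled 5 hr at 37 C, 5% CO2, then exposed to DMSO-dissolved compounds for 17 hr. Caspase-Glo 3/7 reagent was added, and luminescence was read after 30min at room temperature.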

[5] = Caspase-3/7 induction in HepG2 cells by small molecules, qHTS cell viability counter screen (AID 1346981); conditions: CellTiter-Fluor fluorescence, 17 h; series mostly up to 92.4 µM; also: nearly all actives have a fitted effect of over 30% in size
How it was run: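 After a 5-hr attachment period at 37 C and 5% CO2, wild-type HepG2 cells received compounds in DMSO. Sixteen hours later CellTiter-Fluor was dispensed and the fluorescent signal quantified after a further hour.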

[6] = target: Nuclear receptor subfamily 1 group I member 2 (Rattus norvegicus) (UniProt Q9R1A7); assay: Rat pregnane X receptor (rPXR) activation by small molecules, qHTS assay (AID 1346983); conditions: rPXR luciferase reporter cells, One-Glo luminescence, 24 h; hits give high values; also: nearly all actives have a fitted effect of over 20% in size
Nuclear receptor subfamily 1 group I member 2 (Rattus norvegicus), sequence (Q9R1A7 whole entry, looked up): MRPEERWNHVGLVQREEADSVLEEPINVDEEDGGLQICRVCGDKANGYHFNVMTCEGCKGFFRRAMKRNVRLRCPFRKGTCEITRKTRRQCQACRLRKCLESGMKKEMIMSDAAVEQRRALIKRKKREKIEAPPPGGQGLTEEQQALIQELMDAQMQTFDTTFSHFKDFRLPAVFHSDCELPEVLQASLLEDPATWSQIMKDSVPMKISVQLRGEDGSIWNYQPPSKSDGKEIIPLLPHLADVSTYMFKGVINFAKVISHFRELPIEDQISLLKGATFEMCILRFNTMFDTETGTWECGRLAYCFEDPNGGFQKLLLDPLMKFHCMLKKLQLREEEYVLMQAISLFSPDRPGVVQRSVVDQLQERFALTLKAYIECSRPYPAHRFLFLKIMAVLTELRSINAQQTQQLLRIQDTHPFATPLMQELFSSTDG
How it was run: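 Cell-based rPXR luciferase reporter assay, 2,000 cells per well, rested 5hr at 37 C before compound addition in DMSO, then 24 hr at 37 C. One-Glo reagent was added and luminescence read after 30 min at room temperature.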

[7] = target: Nuclear receptor subfamily 1 group I member 2 (Homo sapiens) (UniProt O75469); assay: Human pregnane X receptor (PXR) small molecule agonists, qHTS assay (AID 1346982); conditions: PXR-Luc HepG2, CYP3A4 luciferase reporter, 24 h; series mostly up to 92.4 µM; also: nearly all actives have a fitted effect of over 35% in size; also: potency is read from the fitted curve at half-maximal effect
Nuclear receptor subfamily 1 group I member 2 (Homo sapiens), sequence (O75469 whole entry, looked up): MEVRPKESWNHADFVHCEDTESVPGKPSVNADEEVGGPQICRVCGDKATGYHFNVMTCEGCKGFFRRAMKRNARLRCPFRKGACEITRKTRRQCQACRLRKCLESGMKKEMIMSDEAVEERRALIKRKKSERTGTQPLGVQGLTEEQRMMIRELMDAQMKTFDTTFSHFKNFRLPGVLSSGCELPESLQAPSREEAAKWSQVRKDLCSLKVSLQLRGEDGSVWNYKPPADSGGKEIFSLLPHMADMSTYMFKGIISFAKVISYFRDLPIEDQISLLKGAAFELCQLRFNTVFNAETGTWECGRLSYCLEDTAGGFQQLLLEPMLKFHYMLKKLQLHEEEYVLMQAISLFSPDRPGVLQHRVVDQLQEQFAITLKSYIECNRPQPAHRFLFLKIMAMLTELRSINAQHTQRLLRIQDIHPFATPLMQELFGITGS
How it was run: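 Tox21 qHTS; PXR-Luc HepG2; compounds pinned from DMSO; 24 hr, 37 C; ONE-Glo luciferase detection, 30 min room temperature.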

[8] = target: Nuclear receptor subfamily 1 group I member 2 (Homo sapiens) (UniProt O75469); assay: CYP3A4 induction through human pregnane X receptor (PXR) by small molecules, qHTS assay (AID 1346984); conditions: DPX-2 HepG2 PXR, CYP3A4-luciferin luminescence, 24 h; series mostly up to 46.1 µM; also: nearly all actives have a fitted effect of over 40% in size; also: potency is read from the fitted curve at half-maximal effect
How it was run: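 Cells (DPX-2; HepG2 with PXR element plus CYP3A4-promoter luciferase) settled 5hr, then were treated 24hr at 37C. A 3hr, 3uM-final Luciferin-IPA step preceded luminescence measurement with One-Glo.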

[9] = target: Nuclear receptor subfamily 1 group I member 2 (Homo sapiens) (UniProt O75469); assay: Human pregnane X receptor (PXR) activation by small molecules, qHTS assay (AID 1346985); conditions: DPX-2 HepG2 CYP3A4-luciferase, 24 h; series mostly up to 38.3 µM; also: nearly all actives have a fitted effect of over 40% in size
How it was run: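 DPX-2 cells (HepG2 co-transfected with a PXR response element and a CYP3A4-promoter luciferase construct) were seeded at 2,000 per well, rested 5 hr at 37C, then exposed to DMSO-dissolved compounds for 24 hr. Activation was read as luciferase luminescence.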
% is scaled to controls: 0 for no effect and ±100 for the full control effect.

CC1=C(C(=O)O)N2C(=O)[C@@H](NC(=O)[C@H](N)c3ccc(O)cc3)[C@H]2SC1
inactive: Potency [1] | Potency [2] | Potency [3] | outcome [4] | Potency [5] | max activation [6] -3.3%

C[C@@H]1O[C@@H](O[C@@H]2[C@@H](O)[C@H](OCCc3ccc(O)c(O)c3)O[C@H](CO[C@@H]3O[C@H](CO)[C@@H](O)[C@H](O)[C@H]3O)[C@H]2OC(=O)/C=C/c2ccc(O)c(O)c2)[C@H](O)[C@H](O)[C@H]1O
inactive: Potency [2] | outcome [4] | Potency [5] | Potency [7]

CCCCN
inactive: Potency [1] | Potency [2] | Potency [3] | outcome [4] | Potency [7]

C[Si](C)(C)C
inactive: Potency [1] | Potency [2] | Potency [3] | Potency [5]

CC(C)C(=O)OCCc1ccccc1
inactive: Potency [1] | Potency [2] | Potency [3] | Potency [7]

O=C(O)c1ccc(Cl)cc1Cl
inactive: Potency [1] | Potency [2] | Potency [3] | outcome [4] | Potency [7]

CCOC(=O)c1ccc(OC(=O)CCCCCN=C(N)N)cc1
inactive: Potency [1] | Potency [2] | Potency [3] | Potency [5] | Potency [7] | max activation [6] 0.318% | Potency [8] | Potency [9]

FC(F)(F)c1ccccc1-n1ccnc1
inactive: Potency [1] | Potency [2] | Potency [3] | outcome [4] | Potency [7]

CC(C)C[C@H](NC(=O)CNC(=O)[C@H](Cc1ccc(O)cc1)NC(=O)[C@H](CO)NC(=O)[C@H](Cc1c[nH]c2ccccc12)NC(=O)[C@H](Cc1cnc[nH]1)NC(=O)[C@@H]1CCC(=O)N1)C(=O)N[C@@H](CCCN=C(N)N)C(=O)N1CCC[C@H]1C(=O)NCC(N)=O (stereo in doubt)
inactive: Potency [1] | Potency [2] | Potency [3] | outcome [4] | Potency [7]

C[Si](C)=O
inactive: activity change, negative = cytotoxicity [1] 7.41% [at 8.39 µM] | caspase activation [2] 0.773% [at 8.39 µM] | activity change, negative = cytotoxicity [3] 1.4% [at 8.39 µM] | caspase-3/7 activation [4] 0.203% [at 8.39 µM] | activation [7] 16.2% [at 8.39 µM]

CC(C)C(=O)OCc1cccc(OC(=O)[C@@H]2N3C(=O)[C@@H](NC(=O)Cc4ccccc4)[C@H]3SC2(C)C)c1
inactive: Potency [1] | Potency [2] | Potency [3] | Potency [5] | Potency [7]

NS(=O)(=O)c1ccc(NC(=O)CCC(=O)O)cc1
inactive: Potency [1] | Potency [2] | Potency [3] | outcome [4] | Potency [7] | max activation [6] -2.26% | Potency [8] | Potency [9]

O=Cc1ccc(Cl)c(Cl)c1
inactive: Potency [1] | Potency [2] | Potency [3] | Potency [5] | Potency [7]

CC(=O)NCc1c(I)c(NC(C)=O)c(I)c(C(=O)O)c1I
inactive: Potency [1] | Potency [2] | outcome [4] | Potency [7] | max activation [6] -0.535% | Potency [8] | Potency [9]

CCCC/C=C/C=C\C=O
active: Potency [7] 24.3 µM
inactive: Potency [1] | Potency [2] | Potency [3]

N[C@@H](CCC(=O)N[C@@H](CS)C(=O)NCC(=O)O)C(=O)O
inactive: activity change, negative = cytotoxicity [1] 1.19% [at 19 µM] | caspase activation [2] -1.46% [at 19 µM] | activity change, negative = cytotoxicity [3] 5.61% [at 19 µM] | max activation [6] 3.38%

Cc1cc(C(C)(C)C)c(O)c(C)c1CC1=NCCN1
inactive: Potency [1] | Potency [2] | Potency [3] | Potency [5] | Potency [7]

CCCOC(OCCC)OCCC
inactive: Potency [1] | Potency [2] | Potency [3] | Potency [5] | Potency [7]

CC[C@H](C)C(=O)O[C@H]1C[C@H](O)C=C2C=C[C@H](C)[C@H](CC[C@@H](O)C[C@@H](O)CC(=O)O)[C@H]21
inactive: Potency [1] | Potency [2] | Potency [3] | outcome [4] | Potency [7] | max activation [6] -0.271% | Potency [8] | Potency [9]

COc1ccc(-c2cc(=O)c3c(O)cc(O[C@@H]4O[C@H](CO[C@@H]5O[C@@H](C)[C@H](O)[C@@H](O)[C@H]5O)[C@@H](O)[C@H](O)[C@H]4O)cc3o2)cc1O
active: Potency [8] 12.6 µM
inactive: Potency [1] | Potency [2] | Potency [3] | outcome [4] | Potency [7] | max activation [6] -2.2% | Potency [9]

CCCCCOC(=O)CCC
inactive: Potency [1] | Potency [2] | Potency [3] | outcome [4] | Potency [7]

Brc1ccc(-c2ccccc2)cc1
inactive: Potency [1] | Potency [2] | Potency [3] | Potency [7]

CC(COC(C)(C)C)OCCCO (configuration not stated)
inactive: Potency [1] | Potency [2] | Potency [5] | Potency [7]

CC(=O)OC(C)OC(=O)C(C)c1ccc(-c2ccccc2)c(F)c1 (configuration not stated)
inactive: Potency [1] | Potency [2] | outcome [4] | Potency [5] | Potency [7]

Oc1cn2c(n1)Nc1ccc(Cl)c(Cl)c1C2
inactive: activity change, negative = cytotoxicity [1] -3.42% [at 19 µM] | caspase activation [2] 0.135% [at 19 µM] | activity change, negative = cytotoxicity [3] -2.03% [at 19 µM] | activity change, negative = cytotoxicity [5] 6.29% [at 19 µM] | max activation [6] 0.479% | Potency [8] | Potency [9]

C[C@H](CCC(=O)O)[C@H]1CC[C@H]2[C@@H]3C(=O)C[C@@H]4CC(=O)CC[C@]4(C)[C@H]3CC(=O)[C@]12C
inactive: Potency [1] | Potency [2] | Potency [3] | outcome [4] | Potency [7] | max activation [6] -0.558% | Potency [8] | Potency [9]

OCCCCC(O)CO (configuration not stated)
inactive: Potency [1] | Potency [2] | Potency [3] | Potency [5] | Potency [7]

CC(=O)Nc1cccc(C)c1
inactive: Potency [1] | Potency [2] | Potency [3] | outcome [4] | Potency [7]

CCCCNc1ccc(C(=O)OCCN(C)C)cc1
inactive: Potency [1] | Potency [2] | Potency [3] | outcome [4] | Potency [5] | max activation [6] -1.52%

NC(CO)C(=O)NNCc1ccc(O)c(O)c1O (configuration not stated)
inactive: Potency [1] | Potency [2] | Potency [3] | outcome [4] | Potency [5] | max activation [6] -1.3% | Potency [9]

CCCCCCCCOS(=O)(=O)O
inactive: Potency [1] | Potency [2] | outcome [4] | Potency [7]

O=C(Nc1ccc(Cl)c(Cl)c1)C1CC1
active: Potency [7] 29.8 µM
inactive: Potency [1] | Potency [2] | outcome [4] | Potency [5] | max activation [6] -0.7% | Potency [8]

CCCC(=O)C(C)=O
inactive: Potency [1] | Potency [2] | Potency [3] | Potency [5] | Potency [7]

CC(C(=O)O)c1ccc2c(c1)CC(=O)c1ccccc1S2 (configuration not stated)
inactive: Potency [1] | Potency [2] | Potency [3] | Potency [5] | Potency [7]

O=C1c2cccc3c2[C@H](CCC3)CN1[C@@H]1CN2CCC1CC2
inactive: Potency [2] | outcome [4] | Potency [7] | max activation [6] -9.35% | Potency [9]

CCCCCCOc1ccccc1C(N)=O
inactive: Potency [1] | Potency [2] | outcome [4] | Potency [5] | max activation [6] 6.49%
